Compounds with a hit are over-represented: about 4.1% of the library has one in this group of screens.
NSD2 HMT inh = NSD2 histone methyltransferase inhibitors, primary screen, biochemical, AlphaScreen, single concentration, set 2; NSD2 peptide methylation, 120 min; inhibition, % at 12.5 µM; 310,000 compounds, 0.54% hits; in the data active = inhibition above about 50%
Casp6 inh = human caspase-6 inhibitors, primary screen, biochemical, VEID-R110 fluorescence, single point, set 2 | purified caspase-6, Z-VEID-R110 cleavage fluorescence | inhibition, % at 12.5 µM | 350,000 compounds, 0.53% hits | AID 686996, 2013;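 active = mean inhibition across replicates at least about 35%, with every replicate also reaching that limit, limit read from the data; inconclusive = only one of the two criteria met; inactive = neither criterion met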;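 also: 0% = median of neutral control wells and 100% = no fluorescence left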
Target sequence (P55212 24-179 limits assumed): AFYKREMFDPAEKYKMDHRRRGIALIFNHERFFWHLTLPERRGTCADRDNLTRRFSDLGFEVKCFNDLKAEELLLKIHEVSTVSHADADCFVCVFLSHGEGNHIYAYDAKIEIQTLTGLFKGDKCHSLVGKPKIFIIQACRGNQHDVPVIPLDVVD
Target sequence (P55212 194-293 limits assumed): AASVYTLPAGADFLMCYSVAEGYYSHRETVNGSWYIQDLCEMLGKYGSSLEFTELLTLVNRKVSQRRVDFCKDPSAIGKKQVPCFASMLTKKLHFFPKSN
ALR inh = inhibitors of human ALR sulfhydryl oxidase, primary screen, biochemical, H2O2 detection, HRP-luminol luminescence, single point | FAD-linked sulfhydryl oxidase ALR (Homo sapiens), P55789 | 290,000 compounds, 3.8% hits | purified ALR, DTT oxidation | AID 485317, 2010 | inhibition, % (no concentration beside the values);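 active = mean replicate inhibition above about 79%, with every replicate also reaching it, limit read from the data; inconclusive = only one of the two criteria met; inactive = mean below limit and not every replicate reaching it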
Target sequence (P55789 whole entry, looked up): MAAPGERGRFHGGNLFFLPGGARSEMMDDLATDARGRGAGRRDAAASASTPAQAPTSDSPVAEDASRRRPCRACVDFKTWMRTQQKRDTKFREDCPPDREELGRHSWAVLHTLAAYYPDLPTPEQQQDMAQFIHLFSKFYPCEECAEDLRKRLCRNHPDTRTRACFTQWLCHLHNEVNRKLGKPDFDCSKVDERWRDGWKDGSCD
Env fusion inh = inhibitors of HIV-1 Env-driven cell-cell fusion, primary screen, HeLa-JRFL effector, CEM21 target cells, luciferase | inhibition, % at 12.3 µM | 360,000 compounds, 1.1% hits;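 active = mean replicate inhibition score of at least 50 and every replicate individually at or above 50; inconclusive = only one of the two criteria met; inactive = mean below 50 and not all replicates reaching 50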;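 also: 0% = plate neutral controls and 100% = maraviroc near 300 nM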
F508del corr = F508del CFTR correction, initial screen, CFBE line, single point; CFBE cells, YFP halide quenching; stimulated with forskolin plus potentiator P3; % fluorescence drop versus neutral controls; activity (quench increase), % at 7.58 µM; 350,000 compounds, 0.36% hits; AID 720511, 2013;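 active = mean added fluorescence quench of at least 8% versus neutral control, with both replicates also reaching 8%; inconclusive = only one of the mean or replicate conditions met; inactive = mean below 8% and not both replicates reaching 8%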;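 also: cells transiently co-express mutant CFTR-F508del with the halide-sensitive YFP; corrector assay measuring rescue of mutant channel to the surface after 24 h compound exposure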
PglD DTNB = C. jejuni PglD acetyltransferase inhibitors, primary screen, biochemical, DTNB colorimetric, single point; UDP-N-acetylbacillosamine N-acetyltransferase PglD (Campylobacter jejuni); purified PglD enzyme, DTNB colorimetric CoA detection; inhibition, % at 12.5 µM; 360,000 compounds, 0.098% hits; in the data active = inhibition above about 16%, passing the limit was not always enough; inconclusive = no clear call, values can overlap the other calls
The depositor's hits bear a star; ? = inconclusive; · = no result shown; [ ] = remark or other dose.

SMILES | NSD2 HMT inh | Casp6 inh | ALR inh | Env fusion inh | F508del corr | PglD DTNB
O=[N+]([O-])c1cccc(N/N=C/c2cc([N+](=O)[O-])ccc2O)c1 | 1.1 | 6.3 | 95.6* | -40.3 | -1.2 | ·
COc1ccc2c(c1)c(C(=O)N/N=C/c1ccc(Br)cc1)c(C)n2C | -1.3 | -0.8 | · | -1.0 | -1.8 | -1.3
FC(F)(F)c1ccc(N2CCN(c3cc(-c4ccccc4)nc4ncnn34)CC2)nc1 | 0.2 | · | -2.2 | 77.5* | · | 2.8
Cc1ccc(S(=O)(=O)N(C)C[C@@H]2OCCCC[C@@H](C)Oc3ccc(NC(=O)Nc4ccccc4)cc3C(=O)N([C@@H](C)CO)C[C@@H]2C)cc1 | · | 1.9 | · | 2.9[16.7 µM] | -0.8 | 1.9
CN(CCOc1ccc(Cl)cc1)C(=O)c1ccc(S(=O)(=O)N2CCOCC2)cc1 | -8.7 | · | -3.7 | 7.9 | 2.1 | -11.9
COc1ccc(CN(C)C[C@H]2Oc3c(NS(=O)(=O)c4ccc(C)cc4)cccc3C(=O)N([C@@H](C)CO)C[C@H]2C)cc1 | · | 0.6 | · | · | -0.4 | ·
CCOc1ccc(N(CC(=O)Nc2ccc(C)c(F)c2)C2=NC3CS(=O)(=O)CC3S2)cc1 (stereo not given) | 8.7 | -0.2 | 17.3 | 1.8 | 0.9 | -0.8
CO[C@H]1CN(C)C(=O)c2cc(NC(=O)c3ccc(F)cc3)ccc2OC[C@H](C)N(C(=O)CN(C)C)C[C@@H]1C | · | 2.4 | · | 62.0*[16.7 µM] | -2.4 | 1.4
C[C@H]1CN([C@@H](C)CO)C(=O)CCCn2cc(nn2)CO[C@@H]1CN(C)Cc1cccc(C(=O)O)c1 | · | 1.6 | · | · | -3.6 | -0.3
C[C@@H]1CN([C@@H](C)CO)C(=O)c2cc(C3=CCCCC3)cnc2O[C@H]1CN(C)S(C)(=O)=O | · | · | · | -8.6[16.7 µM] | 0.6 | ·
O=c1c(O)c(-c2cccs2)oc2ccc(Cl)cc12 | -2.6 | -1.3 | -8.0 | · | 53.2* | 5.5
O=C(C[C@@H]1CC[C@H](NC(=O)c2ccccc2)[C@@H](CO)O1)Nc1ccc(-c2ccccc2)cc1 | · | -0.7 | · | 34.9[16.7 µM] | 7.8 | 0.4
Cc1cc(CN(C)C(=O)CC2C(=O)NCCN2Cc2c(F)cccc2Cl)n[nH]1 (stereo not given) | 2.2 | -0.1 | -7.3 | 64.7* | 0.0 | ·
O=c1[nH]c(CN2CCN(c3ccccc3O)CC2)nc2scc(-c3ccccc3Cl)c12 | 5.2 | -4.2 | 7.1 | 3.3 | 3.4 | 1.0
CCc1c(O)nc(SCC(=O)Nc2ccccc2C)n(-c2ccc(C)cc2)c1=O | -4.1 | 3.8 | ? | 8.4 | -0.9 | -1.7
CCOC(=O)N1CCC(NC(=O)CS(=O)(=O)Cc2nc(-c3cccc(OC)c3)oc2C)CC1 | 2.0 | · | 98.6* | -52.7 | · | -3.8
COc1cc(/C=N/n2nnnc2N)ccc1OC(C)=O | 1.7 | -1.6 | 5.5 | 1.2 | -0.9 | -6.3
Clc1cccc(N/N=C/c2ccc(N3CCOCC3)cc2)c1 | -3.6 | -4.1 | -20.7 | · | -3.1 | 1.4
CCC(C)NC(=O)C1CCCN(S(=O)(=O)c2ccc3c(c2)CC(C)N3C(C)=O)C1 (stereo not given) | · | 2.9 | -3.9 | 58.7* | -1.2 | -1.9
O=C(NC1CCCC1)[C@@H]1[C@@H](CO)[C@@H]2Cn3c(ccc(-c4ccccc4)c3=O)[C@H]1N2CCc1ccccc1 | · | · | · | 10.3[16.7 µM] | · | 4.2
CO[C@@H]1CN(C)C(=O)c2ccc(NS(=O)(=O)c3ccccc3)cc2OC[C@@H](C)N(Cc2ccccn2)C[C@H]1C | · | 0.0 | · | · | 1.2 | 0.7
CCC1(C2=CCCCC2)C(=O)NC(=S)N=C1N (stereo not given) | -3.4 | -6.8 | · | 0.0 | 8.7* | -3.0
O=C(NCC1CC1)[C@@H]1N[C@@H]2c3ccc(C4=CCCCC4)c(=O)n3C[C@@H]2[C@H]1CO | · | 0.1 | · | 7.1[16.7 µM] | · | 4.4
Cc1ccc(S(=O)(=O)c2ccc([N+](=O)[O-])cn2)cc1 | · | 13.8 | 88.5* | -349.1 | -5.8 | 3.4
Cc1ccc(C(=O)O)cc1N1C(=O)c2cccc3c([N+](=O)[O-])ccc(c23)C1=O | 48.9 | 41.5* | 31.2 | 7.2 | 4.4 | 3.3
SMILES | NSD2 HMT inh | Casp6 inh | ALR inh | Env fusion inh | F508del corr | PglD DTNB
COC(=O)c1ccc(CS(=O)(=O)c2ccc(F)cc2)o1 | 10.0 | 15.4 | -1.8 | -1.6 | 9.5* | 0.8
O=C1c2ccccc2C(=O)N1CCc1nc2ccccc2c(=O)n1-c1ccccn1 | -0.3 | · | 3.2 | · | · | -2.1
CC(=O)c1c(C)cc(C)c(CSc2nnc(-c3ccco3)o2)c1C | 5.6 | · | 90.0* | 32.7 | · | -0.7
NC(=S)N=Nc1c(O)[nH]c2ccc(F)cc12 | -1.9 | 1.9 | 3.4 | · | 1.3 | ·
CN1CCN(c2ccc(CNC(=O)C3Cc4c(-c5ccc6c(c5)OCO6)ccnc4O3)cc2)CC1 (stereo not given) | 13.4 | 79.6* | · | 3.5 | -3.0 | -2.5
COc1cc(/C=N/n2nnnc2N)ccc1O | 11.5 | · | 99.4* | -91.1 | · | -2.5
Cn1c(-c2cccc([N+](=O)[O-])c2)cnc1NCc1ccc(C#N)cc1 | 5.8 | 3.8 | 98.6* | 10.0 | -1.1 | ·
COc1ccc(NC(=S)NNC(=O)c2ccco2)c(OC)c1 | -0.5 | 1.6 | 77.1* | 15.6 | -2.0 | -1.7
CO[C@@H](CN(C)Cc1cc(F)ccc1F)[C@@H](C)CN(C(=O)Nc1ccc(C(F)(F)F)cc1)[C@@H](C)CO | · | -0.3 | · | · | 0.2 | 1.2
CCc1ccc(N(C(=O)c2snc(C(N)=O)c2N)C(C(=O)NC2CCCC2)c2ccco2)cc1 (stereo not given) | 23.1 | 2.1 | 20.1 | 55.9* | 0.1 | 6.1
CCCNC(=O)C[C@@H]1C[C@H]2c3cc(NS(=O)(=O)c4cccc(OC)c4)ccc3O[C@H]2[C@@H](CO)O1 | · | 1.5 | · | · | -4.4 | -1.9
CC(C)(C)NC(=O)CSc1nc(-c2ccccc2)c(-c2ccccc2)[nH]1 | 1.7 | · | 25.8 | 63.8* | · | 2.3
O=S(=O)(c1cccc(C(F)(F)F)c1)N1CCN(S(=O)(=O)c2ccc3c(c2)OCCO3)CC1 | · | · | -7.3 | · | · | -0.9
CC(Sc1nc2ccccc2n1C)C(=O)Nc1ccc(N2CCOCC2)cc1 (stereo not given) | -1.4 | -1.4 | 95.0* | 5.1 | 3.8 | ·
CCCC(=O)NC(c1ccco1)c1cc(Cl)c2cccnc2c1O (stereo not given) | 1.0 | · | -21.2 | · | · | 2.9
O=C(COC(=O)/C=C/c1ccco1)Nc1ncc(Cl)cc1Cl | -0.2 | 43.9* | 5.6 | 16.7 | -0.2 | -6.6
Nc1c(C(=O)N2CCOCC2)sc(=S)n1-c1ccccc1 | 0.7 | · | 92.6* | -27.7 | · | -1.7
CO[C@H]1CN(C)C(=O)c2cc(NC(=O)c3ccc(F)cc3)ccc2OC[C@H](C)NC[C@H]1C | · | · | · | 2.5[16.7 µM] | -4.3 | -1.5
O=C(Nc1ccc2c(c1)[C@@H]1C[C@H](CC(=O)N3CCCCC3)O[C@@H](CO)[C@@H]1O2)C1CCC1 | · | -3.5 | · | 4.3[16.7 µM] | -1.9 | 2.6
CCN(CCCNC(=O)CCc1nc(-c2ccc(OC)cc2)no1)c1cccc(C)c1 | · | · | 86.7* | · | · | 7.8
O=C(NCCCN1CCOCC1)c1sc2cc(F)ccc2c1Cl | -1.6 | -3.6 | -6.5 | -7.7 | · | -5.7
